From PubChem BioAssay
Calls of active or inactive are those of the source. Unless noted, the rule behind the calls is not given here.

What was measured:
[1] = tested on: Wnt5a (protein binding on small-molecule microarray); assay: small molecules binding Wnt5a protein – biophysical, small-molecule microarray, 635/667 nm fluorescence, primary screen (AID 1142); conditions: 635 nm fluorescence, higher = more signal;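 note: fluorescence read at 667 nm with signal to noise per printed feature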
[2] = ATP-based viability of Huh7 replicon cells – cell-based, CellTiter-Glo luminescence, basal, 48 h, cytotoxicity control for HCV replication inhibitor project, primary screen (AID 1143); conditions: higher = more signal, called active from +8 up or from −8 down;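 note: Huh7 hepatoma cells carrying a hepatitis C replication reporter with no stimulus; test concentration not given here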
[3] = Pseudomonas biofilm growth suppression – PAO1 strain, BacTiter-Glo luminescence, LB-PBS, primary screen (AID 1144); conditions: P. aeruginosa PAO1 biofilm, 12 h, higher = more signal
[4] = basal CRE-LacZ reporter activity in PC12 – cell-based, unstimulated, primary screen (AID 1145); conditions: no forskolin, luminescence, 4.5 h, higher = more signal, called active from +8 up or from −8 down
[5] = forskolin-driven CRE-LacZ activity in PC12 – cell-based, CRE-LacZ reporter, forskolin-stimulated, primary screen (AID 1146); conditions: luminescence, 4.5 h, higher = more signal, called active from +8 up or from −8 down;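 note: PC12 cells with 6xCRE LacZ reporter stimulated by forskolin 10 µM; beta-galactosidase reporter signal reflecting CREB driven transcription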
[6] = target: Streptavidin (Streptomyces avidinii) (UniProt P22629); assay: compounds binding control protein streptavidin – biophysical, small-molecule microarray, 635/667 nm fluorescence, artefact control for SMM compound annotation, primary screen (AID 1147); conditions: higher = more signal;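 note: signal reflects streptavidin binding to arrayed compounds as a control protein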
Sequence of Streptavidin (Streptomyces avidinii) (P22629 whole entry, looked up): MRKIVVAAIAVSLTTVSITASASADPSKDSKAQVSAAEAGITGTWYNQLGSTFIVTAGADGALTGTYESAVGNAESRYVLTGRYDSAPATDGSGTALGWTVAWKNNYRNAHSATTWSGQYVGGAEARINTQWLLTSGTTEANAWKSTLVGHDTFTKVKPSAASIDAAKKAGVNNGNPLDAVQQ

[7] = probe aInhba binding on compound microarray – biochemical, small-molecule microarray, 635/667 nm fluorescence, primary screen (AID 1148); conditions: higher = more signal;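 note: score merges 667nm spot fluorescence with signal-to-noise for antibody binding to printed compounds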
Torsin-1A (Homo sapiens) [8] = target: Torsin-1A (Homo sapiens) (UniProt O14656); assay: TOR1A wild-type binding on microarray – cell lysate, small-molecule microarray, lysate, 635/667 nm, primary screen (AID 1149); conditions: COS7 hTOR1A-WT lysate, 635 nm fluorescence, higher = more signal
Sequence of Torsin-1A (Homo sapiens) (O14656 whole entry, looked up): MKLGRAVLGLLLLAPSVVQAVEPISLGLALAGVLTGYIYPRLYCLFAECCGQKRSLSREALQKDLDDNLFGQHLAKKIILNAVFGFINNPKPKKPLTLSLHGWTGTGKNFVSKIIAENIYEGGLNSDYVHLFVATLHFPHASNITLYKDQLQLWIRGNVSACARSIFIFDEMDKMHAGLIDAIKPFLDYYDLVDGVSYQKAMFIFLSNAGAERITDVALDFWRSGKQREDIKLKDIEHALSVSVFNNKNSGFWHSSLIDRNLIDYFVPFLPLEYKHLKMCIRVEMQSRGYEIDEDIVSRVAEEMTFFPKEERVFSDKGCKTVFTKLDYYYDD

Torsin-1A (Homo sapiens) [9] = target: Torsin-1A (Homo sapiens) (UniProt O14656); assay: torsin A mutant lysate binding on microarrays – cell lysate, small-molecule microarray, COS7 lysate, 635/667 nm fluorescence, primary screen (AID 1150); conditions: COS7 hTOR1A mutant lysate, 635 nm fluorescence, higher = more signal;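 note: score pools 667 nm emission and signal to noise measuring lysate protein binding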
[10] = tested on: Sonic hedgehog protein (Shh); assay: Sonic hedgehog microarray binding compounds – biochemical, small-molecule microarray, 635/667 nm fluorescence, primary screen (AID 1151); conditions: 635 nm fluorescence, higher = more signal;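 note: Shh protein binding to compounds spotted on small-molecule microarray slides; score combines spot fluorescence intensity with signal-to-noise across triplicate slides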

Row | SMILES | composite z-score [1] | z-score [2] | z-score [3] | z-score [4] | z-score [5] | composite z-score [6] | composite z-score [7] | composite z-score (Torsin-1A (Homo sapiens) [8]) | composite z-score (Torsin-1A (Homo sapiens) [9]) | composite z-score [10]
1 | CCCNC(=O)OC[C@H]1O[C@H](CCON=C2c3cc(OC)ccc3O[C@H](c3cccc(OC)c3)[C@H]2O)C=C[C@@H]1Oc1ccc(OC)cc1 | 0.298 | -0.69 (inactive) | 0.298 (inactive) | 4.37 (inactive) | 0.469 (inactive) | 0.474 | -0.0011 | 0.442 | 0.818 | 0.436
2 | CCN1C(=O)[C@H]2[C@H]3[C@H](O)[C@H](O)CC(=NNC(=O)OCc4ccccc4)[C@H]3CC[C@H]2C1=O | 0.038 | -0.0436 (inactive) | 0.877 (inactive) | -0.119 (inactive) | -0.497 (inactive) | 0.214 | -0.0719 | -0.211 | 0.223 | -0.486
3 | CC(=O)OC[C@H]1O[C@H](CC=NO[C@@H](C)c2cc(-c3c(C)cc(C)cc3C)no2)C=C[C@@H]1OC(C)=O | -0.184 | 0.125 (inactive) | -0.176 (inactive) | 0.173 (inactive) | 0.481 (inactive) | 0.897 | -0.175 | 0.213 | -0.31 | 0.0602
4 | C[C@@H](c1ccccc1)N1C(=O)[C@H]2[C@H]3[C@H](O)[C@H](O)CC(=NNC(=O)OCc4ccccc4)[C@@H]3CC[C@H]2C1=O | 0.15 | 0.231 (inactive) | -0.479 (inactive) | -0.38 (inactive) | 0.0869 (inactive) | -0.31 | -0.335 | 3.35 | 3.49 | 2
5 | COC(=O)[C@@H]1CC[C@H](C)[C@@H](c2ccc(Br)cc2)N1 | 0.224 | 0.336 (inactive) | -0.984 (inactive) | 0.372 (inactive) | -0.257 (inactive) | 0.0708 | 0.0705 | 0.387 | 0.0795 | -0.0173
6 | CC(C)CON=C1C[C@@H](O)[C@@H](O)[C@@H]2[C@@H]3C(=O)N(Cc4ccccc4)C(=O)[C@@H]3CC[C@H]12 | 0.0659 | -1.75 (inactive) | -1.46 (inactive) | -0.0223 (inactive) | 0.627 (inactive) | -0.682 | -0.212 | 0.0783 | 0.208 | 0.503
7 | CO[C@H]1COC(=O)[C@H](C)COC(=O)[C@H](C)NC(=O)CC=C[C@H]1C | 0.108 | -1.34 (inactive) | 0.598 (inactive) | 0.611 (inactive) | -0.506 (inactive) | -0.237 | -0.0762 | 1.26 | 1.18 | 1.88
8 | O=C1C=C[C@@H](O)[C@@H]2[C@@H]3C(=O)N(C4CCCCC4)C(=O)[C@@H]3CC[C@@H]12 | 0.474 | -2.62 (inactive) | 0.411 (inactive) | 0.25 (inactive) | 0.915 (inactive) | -0.748 | 0.177 | 0.54 | 0.595 | 0.781
9 | CC(C)CON=C1C[C@@H](O)[C@@H](O)[C@@H]2[C@@H]3C(=O)N([C@@H](C)c4ccccc4)C(=O)[C@@H]3CC[C@@H]12 | -0.0932 | -0.192 (inactive) | 0.374 (inactive) | 0.149 (inactive) | -0.776 (inactive) | 0.0337 | -0.0791 | -0.0344 | 0.118 | -0.104
10 | COc1ccc(COC(=O)NN=C2C[C@@H](O)[C@@H](O)[C@@H]3[C@@H]4C(=O)N(C[C@@H]5CCCO5)C(=O)[C@@H]4CC[C@H]23)cc1 | -0.109 | 0.338 (inactive) | 0.296 (inactive) | 0.159 (inactive) | -0.166 (inactive) | 0.669 | 0.0275 | -0.858 | -0.48 | -1.12
11 | O=C1CCCC=C1C(O)COCc1ccccc1 (stereo not given) | 0.154 | 0.78 (inactive) | 0.616 (inactive) | 0.109 (inactive) | 0.0658 (inactive) | 1.42 | -0.238 | -0.465 | -0.0394 | 0.124
12 | CO[C@@H](C1CCCCC1)[C@@H](C)[C@H](OCc1cccc(Br)c1)[C@@H](C)CO | -0.098 | -2.1 (inactive) | 0.115 (inactive) | 2.93 (inactive) | 0.432 (inactive) | -0.0731 | 0.0442 | -0.0604 | 0.467 | 0.458
13 | CC(C)=NO[C@H](C)c1cn([C@@H]2COC[C@H]2O)nn1 | 0.185 | 0.495 (inactive) | -1.16 (inactive) | 0.099 (inactive) | -0.0851 (inactive) | -0.085 | -0.0963 | 0.455 | 0.461 | 0.477
14 | CCN1C(=O)[C@H]2[C@H]3[C@H](O)[C@H](O)CC(=NOCC=C(C)CCC=C(C)C)[C@@H]3CC[C@H]2C1=O | 0.288 | -2.44 (inactive) | 0.17 (inactive) | -0.115 (inactive) | -0.157 (inactive) | -0.43 | -0.204 | 2.38 | 0.981 | 2.07
15 | CC(CCN1CCc2nc(-c3ccccc3)c(-c3ccccc3)cc2C1)=NO[C@H](C)c1cn([C@H](CO)Cc2ccccc2)nn1 | 0.136 | -2.39 (inactive) | -0.413 (inactive) | 0.987 (inactive) | 1.11 (inactive) | 0.545 | -0.0494 | 0.824 | 1.23 | 0.565
